The term viability denotes a read-out of living cells in per cent, often relative to untreated cells.

Molecules are shown by their SMILES. “And” between values parts separate entries of the source, which are not always exact repeats. Equal entries are not always repeated. The source made the active and inactive calls. Unless noted, the rule behind the calls is not given here.

The nature of assay [1]: liver-stage malaria parasite load reduction – cell-based, known kinase inhibitor set, luminescence, hepatoma host viability (AID 624392).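 Note: infected cells incubated roughly two days before readout.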 The note with it: Plasmodium liver stage in hepatoma cells, luciferase luminescence, concentration not given here; liver cell % of control: measured here: host liver cell viability; parasite % of control: stronger effect = lower value.
The nature of assay [2]: P. berghei load reduction in hepatocytes – cell-based, HepG2, luciferase luminescence, HepG2 viability, primary screen (AID 624349; in the data active = parasite load remaining mostly below about 12%, no sharp cut-off; inactive = mostly above about 10%;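 note: 100% = mean of DMSO negative control wells on the same plate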). The note with it: P. berghei liver stage in HepG2, luciferase luminescence, concentration not given here; parasite load remaining: stronger effect = lower value; viability: measured here: HepG2 viability without parasites.

For the compound `CCN1CCN(Cc2ccc(NC(=O)c3ccc(C)c(NC(=O)c4cccc5[nH]ccc45)c3)cc2C(F)(F)F)CC1`, in assay [1], the liver cell % of control worked out at 103% and the parasite % of control was 99.7% (inactive).
As for `O=C(O)Cc1c2ccccc2n2c1[nH]c(=O)c1ccccc12`, in assay [2], the parasite load remaining was 35.1% (inactive) and the viability was determined as 170%.
As to `COc1cc(NC(=O)c2ccnnc2)cc(C(=O)Nc2cccc(C(F)(F)F)c2)c1`, in assay [1], the liver cell % of control was 93.4% and the parasite % of control was 97.5% (inactive).
For `Nc1cc(Nc2ccc(S(N)(=O)=O)cc2)ncn1`, in assay [2], the parasite load remaining is 48.4% (inactive) and the viability worked out at 133%. Also, in assay [1], the liver cell % of control worked out at 97.7% and the parasite % of control was 145% (inactive).
As for `COc1ccc(-c2cnc3c(-c4ccsc4)cnn3c2)cc1`, in assay [2], the parasite load remaining is 16.9% (inactive) and the viability was determined as 67.4%.
Consider `Nc1ccccc1CNc1nc(NCCO)nc2c1ncn2CCN1CCOCC1`, for which, in assay [1], the liver cell % of control was determined as 100% and the parasite % of control was 125% (inactive).
`N#C/C(=C(/N)Sc1ccccc1N)c1cccc(C(O)c2ccncc2)c1` (stereo unspecified): in assay [2], the parasite load remaining is 49.2% (inactive) and the viability turned out to be 70%.
For `O=C1NC(=O)/C(=C/c2ccc3c(c2)OCO3)S1`, in assay [2], the parasite load remaining is 37.6% (inactive) and the viability stood at 63.8%.
For the compound `CC(C)n1cnc2c(NCc3ccccc3)nc(NCc3ccccc3)nc21`, in assay [1], the liver cell % of control was determined as 91.8% and the parasite % of control was 83.2% (inactive).
On to `O=C(Nc1cccc(-c2csc(Nc3ccc(Cl)cc3)n2)c1)c1ccccc1`, for which, in assay [1], the liver cell % of control worked out at 90.9% and the parasite % of control was 112% (inactive).
For the compound `CC(C)n1cnc2c(Nc3cccc(Cl)c3)nc(NCCCO)nc21`, in assay [1], the liver cell % of control came out at 90.1% and the parasite % of control is 206% (inactive).
For the compound `C=CC(=O)Nc1cccc(Oc2ccnc(Nc3ccc(N4CCN(C)CC4)cc3)n2)c1`, in assay [1], the liver cell % of control came out at 106% and the parasite % of control was 162% (inactive).
Turning to `COc1cc(NC(=O)c2cnc(N)o2)cc(C(=O)Nc2cccc(C(F)(F)F)c2)c1`, in assay [1], the liver cell % of control was found to be 87.7% and the parasite % of control is 106% (inactive).
The matching figures for `CC(C)Oc1cc(C(=O)N2CCC(N3CCCCC3)CC2)ccc1Nc1nnc(Cl)c(Nc2ccccc2S(C)(=O)=O)n1`: 98.2% and 81.6% (inactive).
Consider `NC1=NC(=O)C(=Cc2ccc(-c3ccc(S(N)(=O)=O)cc3)o2)S1`, for which, in assay [1], the liver cell % of control is 104% and the parasite % of control is 97.3% (inactive).
`COc1cc(O)c2c(c1)oc(=O)c1c3cc(O)c(O)cc3oc21`: in assay [1], the liver cell % of control turned out to be 107% and the parasite % of control was 36.8% (inactive).
In the case of `CCN1CCN(Cc2ccc(NC(=O)c3ccc(C)c(NC(=O)c4ccnnc4)c3)cc2C(F)(F)F)CC1`, in assay [1], the liver cell % of control was 104% and the parasite % of control is 100% (inactive).
With `CCN1CCN(Cc2ccc(NC(=O)c3ccc(C)c(NC(=O)c4ccno4)c3)cc2C(F)(F)F)CC1`, in assay [1], the liver cell % of control is 100% and the parasite % of control is 100% (inactive).
Turning to `COc1ccc(CNc2nc(NCc3ccc(OC)cc3)c3[nH]cnc3n2)cc1`, in assay [1], the liver cell % of control came out at 92.9% and the parasite % of control was 590% (inactive).
In the case of `OCCCNc1nccc(-c2cc(Nc3cccc(Cl)c3)ncn2)n1`, in assay [1], the liver cell % of control worked out at 81.8% and the parasite % of control was 176% (inactive).
Consider `Cc1ccc(C(=O)Nc2cccc(C(F)(F)F)c2)cc1NC(=O)c1nccnc1N`, for which, in assay [1], the liver cell % of control came to 95% and the parasite % of control was 83.1% (inactive).
In the case of `Cc1ccc(C(=O)Nc2cccc(C(F)(F)F)c2)cc1Nc1ncnc2nc[nH]c12`, in assay [1], the liver cell % of control was found to be 108% and the parasite % of control is 64.6% (inactive).
For the compound `Cn1c(C2=C(c3c4n(c5ccccc35)CCC(CN)C4)C(=O)NC2=O)cc2ccccc21` (stereo unspecified), in assay [1], the liver cell % of control is 41.8% and 77.6% and 88.8%; the parasite % of control was 3.36% (inactive) and 70.7% (inactive) and 90.3% (inactive).
In the case of `COc1cc(NC(=O)N2CCNC2=O)cc(C(=O)Nc2cccc(C(F)(F)F)c2)c1`, in assay [1], the liver cell % of control was found to be 104% and the parasite % of control is 223% (inactive).
Consider `COc1cc(NC(=O)c2cc(C)on2)cc(C(=O)Nc2cccc(C(F)(F)F)c2)c1`, for which, in assay [1], the liver cell % of control turned out to be 96.5% and the parasite % of control was 66.6% (inactive).
Regarding `CCN1CCN(Cc2ccc(NC(=O)c3cc(NC(=O)c4cnn(-c5ccccc5)c4N)cc(OC)c3)cc2C(F)(F)F)CC1`, in assay [1], the liver cell % of control was determined as 109% and the parasite % of control was 130% (inactive).
As to `CCN1CCN(Cc2ccc(NC(=O)c3cc(NC(=O)c4cnnc5ccccc45)cc(OC)c3)cc2C(F)(F)F)CC1`, in assay [1], the liver cell % of control is 94.5% and the parasite % of control is 85.8% (inactive).
The corresponding values for `CCN1CCN(Cc2ccc(NC(=O)c3ccc(C)c(NC(=O)c4nccn4C)c3)cc2C(F)(F)F)CC1` are 101% and 90.4% (inactive).
The matching figures for `CCN1CCN(Cc2ccc(NC(=O)c3ccc(C)c(NC(=O)N4CCNC4=O)c3)cc2C(F)(F)F)CC1`: 93% and 163% (inactive).
For the compound `COc1cc(NC(=O)c2ccc(N)nc2)cc(C(=O)Nc2cccc(C(F)(F)F)c2)c1`, in assay [1], the liver cell % of control is 97.9% and the parasite % of control is 85% (inactive).
On to `O=C(Nc1cccc(-c2csc(Nc3cccc(C(F)(F)F)c3)n2)c1)c1cc([N+](=O)[O-])cc(C(F)(F)F)c1`, for which, in assay [1], the liver cell % of control came out at 98.5% and the parasite % of control is 79.7% (inactive).
On to `O=C(Nc1ccc(-c2csc(Nc3ccccc3)n2)cc1)c1cccc(C(F)(F)F)c1`, for which, in assay [1], the liver cell % of control came to 99.8% and the parasite % of control is 99.4% (inactive).
As to `COc1cc(NC(=O)c2ccnc(N)c2)cc(C(=O)Nc2cccc(C(F)(F)F)c2)c1`, in assay [1], the liver cell % of control was found to be 96.6% and the parasite % of control is 89.2% (inactive).
Regarding `CCN1CCN(Cc2ccc(NC(=O)c3cc(NC(=O)c4ccno4)cc(OC)c3)cc2C(F)(F)F)CC1`, in assay [1], the liver cell % of control is 99.7% and the parasite % of control was 75.7% (inactive).
The corresponding values for `Cc1ccc(-c2c(C(=O)CCl)n(CCO)c3ncnc(N)c23)cc1` are 90.7% and 86.5% (inactive).
For `O=C1NN(c2ccccc2)C(=O)C1=Cc1ccc(-c2ccc(Cl)cc2)o1`, in assay [1], the liver cell % of control turned out to be 98.7% and the parasite % of control was 92.2% (inactive).
Consider `CCN1CCN(Cc2ccc(NC(=O)c3ccc(C)c(NC(=O)c4c[nH]c5cc(C(F)(F)F)ccc5c4=O)c3)cc2C(F)(F)F)CC1`, for which, in assay [1], the liver cell % of control turned out to be 45.6% and the parasite % of control was 4.19% (active).
Consider `NS(=O)(=O)c1ccc(-c2ccc(C=C3SC(=O)NC3=O)o2)cc1`, for which, in assay [1], the liver cell % of control is 89% and the parasite % of control is 18.1% (active).
On to `O=C1NCCC(=NNc2cccnc2)c2c1[nH]c1ccc(Cl)cc21`, for which, in assay [1], the liver cell % of control was 99.3% and the parasite % of control was 133% (inactive).
In the case of `C=CC(=O)Nc1ccc(Nc2ccnc(Nc3ccc(N4CCN(C)CC4)cc3)n2)cc1`, in assay [1], the liver cell % of control turned out to be 105% and the parasite % of control was 124% (inactive).
The corresponding values for `CCN1C(=O)CCN(C2CCCC2)c2nc(Nc3ccc(C(=O)NC4CCN(C)CC4)cc3OC)ncc21` are 91.7% and 362% (inactive).
For `CC(C)(C)OC(=O)NC(COc1cncc(Br)c1)Cc1c[nH]c2ccccc12` (stereo unspecified), in assay [1], the liver cell % of control stood at 95.1% and the parasite % of control is 98.7% (inactive).
`C=CC(=O)N1CCCC(Nc2nc(Nc3ccc(N(C)C(=O)CC)cc3C)nc3nc[nH]c23)C1` (stereo unspecified): in assay [1], the liver cell % of control came to 105% and the parasite % of control is 93.2% (inactive).
Regarding `CCN1CCN(Cc2ccc(NC(=O)c3ccc(C)c(C=Cc4cnc(Nc5cc(N6CCNCC6)nc(C)n5)cn4)c3)cc2C(F)(F)F)CC1`, in assay [1], the liver cell % of control worked out at 96.8% and the parasite % of control was 369% (inactive).
Turning to `O=C(Nc1ccc(-c2csc(Nc3cccc(C(F)(F)F)c3)n2)cc1)c1cccc(C(F)(F)F)c1`, in assay [1], the liver cell % of control was 101% and the parasite % of control is 45.1% (inactive).
As for `O=C1NC(=O)C(=Cc2ccc(-c3ccc(S(=O)(=O)N4CCNCC4)cc3)o2)C(=O)N1`, in assay [1], the liver cell % of control is 94.8% and the parasite % of control was 303% (inactive).
As for `CS(=O)(=O)Nc1ccc(-c2ccc(C=C3SC(N)=NC3=O)o2)cc1`, in assay [1], the liver cell % of control stood at 105% and the parasite % of control was 130% (inactive).
Consider `Cc1ccc(C(=O)Nc2cccc(C(F)(F)F)c2)cc1Nc1cnccn1`, for which, in assay [1], the liver cell % of control stood at 98.3% and the parasite % of control is 23.7% (inactive).
As to `CCN1CCN(Cc2ccc(NC(=O)c3ccc(C)c(NC(=O)c4cc(-c5ccc(Br)cc5)n[nH]4)c3)cc2C(F)(F)F)CC1`, in assay [1], the liver cell % of control was found to be 90.4% and the parasite % of control is 208% (inactive).
The matching figures for `CC(C)n1cnc2c(Nc3ccc(F)c(Cl)c3)nc(NCCO)nc21`: 96.9% and 107% (inactive).
On to `NC(=O)c1cccc(-c2cnc(N)c(C(=O)c3cccnc3)n2)c1`, for which, in assay [1], the liver cell % of control is 101% and the parasite % of control was 179% (inactive).
Consider `O=C(Nc1ccc(-c2csc(Nc3cccc(C(F)(F)F)c3)n2)cc1)c1ccccc1`, for which, in assay [1], the liver cell % of control stood at 106% and the parasite % of control is 69.1% (inactive).
Take `C=CC(=O)Nc1cccc(Nc2ccnc(Nc3ccc(N4CCN(C)CC4)cc3)n2)c1`: in assay [1], the liver cell % of control came out at 92.9% and the parasite % of control was 184% (inactive).
The matching figures for `COc1ccc(-c2cc(C(=O)Nc3cc(OC)cc(C(=O)Nc4cccc(C(F)(F)F)c4)c3)[nH]n2)cc1`: 93.9% and 36.9% (inactive).
The matching figures for `O=C(Nc1ccc(-c2csc(Nc3ccccc3)n2)cc1)c1cc([N+](=O)[O-])cc(C(F)(F)F)c1`: 102% and 102% (inactive).
The matching figures for `CCN1C(=O)CC(C(C)C)N(C2CCCC2)c2nc(Nc3ccc(C(=O)NC4CCN(C)CC4)cc3OC)ncc21` (stereo unspecified): 102% and 87.6% (inactive).
Consider `CCN1CCN(Cc2ccc(NC(=O)c3cc(NC(=O)c4ccc5n[nH]nc5c4)cc(OC)c3)cc2C(F)(F)F)CC1`, for which, in assay [1], the liver cell % of control came to 101% and the parasite % of control is 138% (inactive).
For `CCN1C(=O)CC(c2ccccc2)N(C2CCCC2)c2nc(Nc3ccc(C(=O)NC4CCN(C)CC4)cc3OC)ncc21` (stereo unspecified), in assay [1], the liver cell % of control came to 94.4% and the parasite % of control is 83.8% (inactive).
On to `CC(C)n1cnc2c(Nc3cccc(Cl)c3)nc(N(CCO)CCCO)nc21`, for which, in assay [1], the liver cell % of control amounted to 81.2% and the parasite % of control was 381% (inactive).
The matching figures for `C=CC(=O)Nc1cccc(Oc2cc(Cl)nc3[nH]ccc23)c1`: 101% and 63.5% (inactive).
In the case of `Cc1nc(Nc2cnc(C=Cc3cc(C(=O)Nc4cccc(C(F)(F)F)c4)ccc3C)cn2)cc(N2CCNCC2)n1`, in assay [1], the liver cell % of control turned out to be 92.4% and the parasite % of control was 144% (inactive).
In the case of `COc1cc(C(=O)N2CCC(N3CCCCC3)CC2)ccc1Nc1nnc(Cl)c(Nc2ccccc2S(C)(=O)=O)n1`, in assay [1], the liver cell % of control worked out at 97.3% and the parasite % of control was 118% (inactive).

(Values after PubChem BioAssay.)
